From PMC7862700, “An all-to-all approach to the identification of sequence-specific readers for epigenetic DNA modifications on cytosine” come the findings set out here.

What all share (assay): DAPPL (digital affinity profiling via proximity ligation, sequencing); 10 mM Tris-HCl pH 7.5, 50 mM NaCl, 1 mM DTT, 4% glycerol, room temperature, 30 min; GST-TFs on glutathione beads, 16-mer random dsDNA library, 0.1% formaldehyde crosslink after washing; high values mean tight binding
One assay concerns the target T1, FLI1 (Homo sapiens, UniProt Q01543 1-452).
T1 sequence: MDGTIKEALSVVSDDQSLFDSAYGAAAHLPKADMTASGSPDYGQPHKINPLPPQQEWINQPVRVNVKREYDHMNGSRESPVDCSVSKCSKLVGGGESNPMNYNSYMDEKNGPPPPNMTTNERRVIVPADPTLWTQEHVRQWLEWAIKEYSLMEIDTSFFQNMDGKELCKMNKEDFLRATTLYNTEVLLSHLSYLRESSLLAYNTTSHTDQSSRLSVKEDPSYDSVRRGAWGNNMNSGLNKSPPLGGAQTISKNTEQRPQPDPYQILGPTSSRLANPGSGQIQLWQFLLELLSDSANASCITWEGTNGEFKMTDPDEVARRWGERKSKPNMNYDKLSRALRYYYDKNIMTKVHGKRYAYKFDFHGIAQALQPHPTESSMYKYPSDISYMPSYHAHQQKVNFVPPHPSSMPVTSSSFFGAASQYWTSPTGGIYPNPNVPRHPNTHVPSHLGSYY
As to conditions: protein: recombinant; tags: N-terminal GST; dsDNA, one strand shown. The method, boiled down: (§1)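 Pools were built from human transcription factors expressed in yeast as GST fusions, captured on glutathione beads and DNA-barcoded, along with a tag-only sample. Incubation with 200 nmole of a 16-mer random double-stranded DNA library lasted 30 min at room temperature in Tris/NaCl/DTT/glycerol buffer, and was followed by washing, 0.1% formaldehyde crosslinking, proximity ligation, PCR amplification and Illumina NextSeq500 sequencing. Binding signal is the quotient of each hexamer's read frequency for a factor and its frequency for the tag-only sample.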

Another assay addresses T2, ELK1 (Homo sapiens, UniProt P19419 1-428).
T2 sequence: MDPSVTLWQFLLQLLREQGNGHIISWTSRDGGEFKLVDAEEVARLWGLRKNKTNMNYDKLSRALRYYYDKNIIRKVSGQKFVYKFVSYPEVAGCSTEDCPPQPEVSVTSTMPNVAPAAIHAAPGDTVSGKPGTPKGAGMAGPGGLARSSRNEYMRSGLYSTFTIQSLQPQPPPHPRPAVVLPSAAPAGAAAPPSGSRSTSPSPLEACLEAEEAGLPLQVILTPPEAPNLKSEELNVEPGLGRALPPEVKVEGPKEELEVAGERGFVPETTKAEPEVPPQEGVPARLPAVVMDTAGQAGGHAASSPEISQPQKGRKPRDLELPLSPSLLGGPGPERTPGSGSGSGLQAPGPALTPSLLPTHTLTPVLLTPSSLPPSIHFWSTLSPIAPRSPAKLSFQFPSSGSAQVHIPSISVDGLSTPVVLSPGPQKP
The settings on record: protein: recombinant; tags: N-terminal GST; dsDNA, one strand shown. The method, boiled down:
as §1

The next assay concerns the target T3, GABPA (Homo sapiens, UniProt Q06546 1-454).
T3 sequence: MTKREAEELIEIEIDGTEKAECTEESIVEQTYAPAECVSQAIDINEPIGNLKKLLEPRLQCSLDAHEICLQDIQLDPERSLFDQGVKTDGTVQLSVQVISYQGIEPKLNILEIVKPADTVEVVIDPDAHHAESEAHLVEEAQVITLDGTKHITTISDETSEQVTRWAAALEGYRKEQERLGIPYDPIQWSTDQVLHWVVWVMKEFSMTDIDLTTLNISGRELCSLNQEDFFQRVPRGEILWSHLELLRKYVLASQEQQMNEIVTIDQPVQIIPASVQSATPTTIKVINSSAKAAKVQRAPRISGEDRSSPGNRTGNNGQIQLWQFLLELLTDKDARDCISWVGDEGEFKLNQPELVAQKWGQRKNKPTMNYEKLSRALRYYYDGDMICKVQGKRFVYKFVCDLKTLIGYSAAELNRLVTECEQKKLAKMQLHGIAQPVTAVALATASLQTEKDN
The settings on record: protein: recombinant; tags: N-terminal GST; dsDNA, one strand shown. An outline of the steps: as §1

The target in a further assay is T4, ERG (Homo sapiens, UniProt P11308 1-479).
T4 sequence: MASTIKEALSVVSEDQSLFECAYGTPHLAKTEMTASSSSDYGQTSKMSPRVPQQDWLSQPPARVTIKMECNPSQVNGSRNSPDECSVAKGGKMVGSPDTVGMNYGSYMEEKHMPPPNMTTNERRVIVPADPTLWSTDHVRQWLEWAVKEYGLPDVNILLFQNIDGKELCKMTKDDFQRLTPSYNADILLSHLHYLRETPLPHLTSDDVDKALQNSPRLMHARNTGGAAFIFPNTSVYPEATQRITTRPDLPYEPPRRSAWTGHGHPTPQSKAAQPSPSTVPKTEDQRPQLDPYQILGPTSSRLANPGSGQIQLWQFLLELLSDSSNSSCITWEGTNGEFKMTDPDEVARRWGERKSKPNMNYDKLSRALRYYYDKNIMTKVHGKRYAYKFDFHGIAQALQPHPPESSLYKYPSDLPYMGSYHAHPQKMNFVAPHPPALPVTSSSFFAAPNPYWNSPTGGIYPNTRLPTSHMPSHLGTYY
The settings on record: protein: recombinant; tags: N-terminal GST; dsDNA, one strand shown. An outline of the steps:
as §1

The next assay has as its target ELF1 (Homo sapiens, UniProt P32519 1-619). The settings on record: protein: recombinant; tags: N-terminal GST; dsDNA, one strand shown. The method, boiled down: as §1
The target in the next assay is T5, EHF (Homo sapiens, UniProt Q9NZC4 1-300).
T5 sequence: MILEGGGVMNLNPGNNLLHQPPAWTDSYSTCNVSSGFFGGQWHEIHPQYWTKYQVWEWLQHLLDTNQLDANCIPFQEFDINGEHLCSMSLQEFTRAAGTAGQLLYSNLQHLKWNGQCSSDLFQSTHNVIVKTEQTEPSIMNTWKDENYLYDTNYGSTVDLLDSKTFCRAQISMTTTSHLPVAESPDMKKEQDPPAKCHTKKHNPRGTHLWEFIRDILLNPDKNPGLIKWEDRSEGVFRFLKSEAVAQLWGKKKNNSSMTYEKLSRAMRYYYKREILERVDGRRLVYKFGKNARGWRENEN
The settings on record: protein: recombinant; tags: N-terminal GST; dsDNA, one strand shown. An outline of the steps:
as §1

For another assay, the target named is SPI1 (Homo sapiens, UniProt P17947 1-270). The settings on record: protein: recombinant; tags: N-terminal GST; dsDNA, one strand shown. An outline of the steps:
as §1

The target in the next assay is SPIB (Homo sapiens, UniProt Q01892 1-262). The settings on record: protein: recombinant; tags: N-terminal GST; dsDNA, one strand shown. The method, boiled down: as §1
The target in the next assay is T6, ELK3 (Homo sapiens, UniProt P41970 1-407).
T6 sequence: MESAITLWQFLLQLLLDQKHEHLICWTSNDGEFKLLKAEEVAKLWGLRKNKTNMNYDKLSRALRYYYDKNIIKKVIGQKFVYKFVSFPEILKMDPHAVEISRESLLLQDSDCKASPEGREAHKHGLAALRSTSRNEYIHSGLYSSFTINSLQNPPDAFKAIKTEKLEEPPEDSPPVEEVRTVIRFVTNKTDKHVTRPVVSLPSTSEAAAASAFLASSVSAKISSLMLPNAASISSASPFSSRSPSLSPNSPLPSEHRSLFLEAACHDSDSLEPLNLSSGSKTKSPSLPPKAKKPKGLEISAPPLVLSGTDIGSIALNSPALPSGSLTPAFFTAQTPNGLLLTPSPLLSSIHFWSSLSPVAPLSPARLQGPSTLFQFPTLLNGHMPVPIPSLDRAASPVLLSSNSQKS
The settings on record: protein: recombinant; tags: N-terminal GST; dsDNA, one strand shown. An outline of the steps: as §1

The target in the next assay is T7, FEV (Homo sapiens, UniProt Q99581 1-238).
T7 sequence: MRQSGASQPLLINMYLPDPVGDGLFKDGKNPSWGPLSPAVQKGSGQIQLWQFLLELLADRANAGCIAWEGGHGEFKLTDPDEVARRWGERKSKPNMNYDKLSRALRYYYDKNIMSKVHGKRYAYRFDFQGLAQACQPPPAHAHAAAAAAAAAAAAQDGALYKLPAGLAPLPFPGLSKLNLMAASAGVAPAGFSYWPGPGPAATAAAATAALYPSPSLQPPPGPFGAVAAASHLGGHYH
As to conditions: protein: recombinant; tags: N-terminal GST; dsDNA, one strand shown. The method, boiled down: as §1

The target of the next assay is ETV5 (Homo sapiens, UniProt P41161 1-510). The settings on record: protein: recombinant; tags: N-terminal GST; dsDNA, one strand shown. An outline of the steps: as §1
The next assay deals with HSF1 (Homo sapiens, UniProt Q00613 1-529). As to conditions: protein: recombinant; tags: N-terminal GST; chain copies: 3; dsDNA, one strand shown. The method, boiled down: as §1
The target in another assay is T8, SPIC (Homo sapiens, UniProt Q8N5J4 1-248).
T8 sequence: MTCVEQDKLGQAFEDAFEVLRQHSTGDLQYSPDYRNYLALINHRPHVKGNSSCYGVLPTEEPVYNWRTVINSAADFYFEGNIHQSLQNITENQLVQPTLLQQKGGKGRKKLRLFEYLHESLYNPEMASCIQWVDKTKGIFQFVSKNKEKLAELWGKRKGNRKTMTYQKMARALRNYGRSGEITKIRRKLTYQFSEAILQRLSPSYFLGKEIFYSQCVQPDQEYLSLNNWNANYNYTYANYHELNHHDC
The settings on record: protein: recombinant; tags: N-terminal GST; dsDNA, one strand shown. An outline of the steps: as §1

Another assay addresses ELF4 (Homo sapiens, UniProt Q99607 1-663). The settings on record: protein: recombinant; tags: N-terminal GST; dsDNA, one strand shown. An outline of the steps: as §1
The target in a further assay is T9, ELK4 (Homo sapiens, UniProt P28324-2 1-405).
T9 sequence: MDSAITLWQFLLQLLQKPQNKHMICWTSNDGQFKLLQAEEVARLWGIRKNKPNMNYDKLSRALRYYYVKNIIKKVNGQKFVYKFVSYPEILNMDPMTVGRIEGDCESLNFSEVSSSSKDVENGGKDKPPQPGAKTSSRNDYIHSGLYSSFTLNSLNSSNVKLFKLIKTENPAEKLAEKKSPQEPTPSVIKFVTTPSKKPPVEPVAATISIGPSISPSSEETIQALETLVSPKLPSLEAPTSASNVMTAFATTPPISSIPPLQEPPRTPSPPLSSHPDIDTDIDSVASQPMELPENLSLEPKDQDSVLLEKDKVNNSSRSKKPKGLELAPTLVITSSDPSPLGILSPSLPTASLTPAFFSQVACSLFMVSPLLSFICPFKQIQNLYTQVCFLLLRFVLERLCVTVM
The settings on record: protein: recombinant; tags: N-terminal GST; dsDNA, one strand shown. The method, boiled down: as §1

The target of the next assay is T10, ETV2 (Homo sapiens, UniProt O00321 1-342).
T10 sequence: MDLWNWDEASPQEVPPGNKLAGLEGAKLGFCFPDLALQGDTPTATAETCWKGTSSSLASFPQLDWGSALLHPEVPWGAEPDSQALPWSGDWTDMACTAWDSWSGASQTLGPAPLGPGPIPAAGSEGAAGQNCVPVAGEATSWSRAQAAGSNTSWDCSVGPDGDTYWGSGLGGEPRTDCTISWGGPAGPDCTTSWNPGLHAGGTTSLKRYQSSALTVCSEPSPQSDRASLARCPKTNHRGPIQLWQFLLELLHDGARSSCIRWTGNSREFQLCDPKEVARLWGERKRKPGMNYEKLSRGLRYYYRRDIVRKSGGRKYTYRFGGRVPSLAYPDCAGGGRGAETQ
As to conditions: protein: recombinant; tags: N-terminal GST; dsDNA, one strand shown. The method, boiled down: as §1

A further assay deals with T11, ELF3 (Homo sapiens, UniProt P78545 1-371).
T11 sequence: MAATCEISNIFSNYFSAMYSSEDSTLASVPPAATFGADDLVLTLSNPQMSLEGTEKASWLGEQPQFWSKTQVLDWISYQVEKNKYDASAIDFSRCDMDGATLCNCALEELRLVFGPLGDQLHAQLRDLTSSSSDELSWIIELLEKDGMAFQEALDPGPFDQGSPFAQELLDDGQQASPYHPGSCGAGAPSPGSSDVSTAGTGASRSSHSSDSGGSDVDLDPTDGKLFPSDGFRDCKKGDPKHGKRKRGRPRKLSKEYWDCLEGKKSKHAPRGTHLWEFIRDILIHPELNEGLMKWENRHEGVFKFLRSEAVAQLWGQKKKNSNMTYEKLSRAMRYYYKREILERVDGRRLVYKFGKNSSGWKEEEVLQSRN
The settings on record: protein: recombinant; tags: N-terminal GST; dsDNA, one strand shown. The method, boiled down:
as §1

Another assay deals with CRX (Homo sapiens, UniProt O43186 1-299). As to conditions: protein: recombinant; tags: N-terminal GST; dsDNA, one strand shown. An outline of the steps:
as §1

The next assay addresses ETV1 (Homo sapiens, UniProt P50549 1-477). As to conditions: protein: recombinant; tags: N-terminal GST; dsDNA, one strand shown. An outline of the steps: as §1

Chain of HSF1 (Q00613 whole entry): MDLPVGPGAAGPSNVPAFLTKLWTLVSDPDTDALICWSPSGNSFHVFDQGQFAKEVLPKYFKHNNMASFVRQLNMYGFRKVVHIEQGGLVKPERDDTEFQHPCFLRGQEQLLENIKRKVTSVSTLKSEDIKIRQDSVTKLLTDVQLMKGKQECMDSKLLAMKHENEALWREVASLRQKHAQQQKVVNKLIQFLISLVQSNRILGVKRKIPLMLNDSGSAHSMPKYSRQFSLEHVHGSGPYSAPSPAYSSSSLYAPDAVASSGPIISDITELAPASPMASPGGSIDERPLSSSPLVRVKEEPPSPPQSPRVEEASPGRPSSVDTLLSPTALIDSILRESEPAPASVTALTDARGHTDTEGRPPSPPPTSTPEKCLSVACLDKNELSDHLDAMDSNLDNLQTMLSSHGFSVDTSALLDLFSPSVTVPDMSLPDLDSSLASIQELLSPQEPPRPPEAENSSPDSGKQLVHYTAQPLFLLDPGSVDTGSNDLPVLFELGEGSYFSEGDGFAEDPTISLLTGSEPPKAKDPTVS
Chain of ELF1 (P32519 whole entry): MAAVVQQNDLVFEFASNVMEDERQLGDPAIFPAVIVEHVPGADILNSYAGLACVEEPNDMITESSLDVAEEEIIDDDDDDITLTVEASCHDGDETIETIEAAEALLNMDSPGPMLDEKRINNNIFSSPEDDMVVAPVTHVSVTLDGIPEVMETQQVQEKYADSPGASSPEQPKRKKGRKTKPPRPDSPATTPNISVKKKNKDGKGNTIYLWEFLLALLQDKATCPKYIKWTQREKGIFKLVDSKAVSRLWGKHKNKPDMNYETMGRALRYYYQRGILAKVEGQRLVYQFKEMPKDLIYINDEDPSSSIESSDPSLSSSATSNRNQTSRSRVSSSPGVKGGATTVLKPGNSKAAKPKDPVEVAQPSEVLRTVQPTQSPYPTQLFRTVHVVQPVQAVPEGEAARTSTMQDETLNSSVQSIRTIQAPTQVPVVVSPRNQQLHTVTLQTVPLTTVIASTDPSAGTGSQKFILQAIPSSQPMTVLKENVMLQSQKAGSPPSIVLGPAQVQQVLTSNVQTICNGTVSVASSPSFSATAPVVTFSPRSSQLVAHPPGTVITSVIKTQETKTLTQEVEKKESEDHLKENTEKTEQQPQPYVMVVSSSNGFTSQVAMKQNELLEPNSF
Chain of SPIB (Q01892 whole entry): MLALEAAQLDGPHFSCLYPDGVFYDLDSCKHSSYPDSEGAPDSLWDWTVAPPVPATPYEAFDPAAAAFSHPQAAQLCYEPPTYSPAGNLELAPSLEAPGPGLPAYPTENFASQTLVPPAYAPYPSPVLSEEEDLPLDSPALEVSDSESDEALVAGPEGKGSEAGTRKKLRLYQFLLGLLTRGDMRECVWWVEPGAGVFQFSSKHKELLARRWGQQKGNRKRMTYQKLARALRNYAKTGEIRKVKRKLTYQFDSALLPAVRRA
Chain of ETV1 (P50549 whole entry): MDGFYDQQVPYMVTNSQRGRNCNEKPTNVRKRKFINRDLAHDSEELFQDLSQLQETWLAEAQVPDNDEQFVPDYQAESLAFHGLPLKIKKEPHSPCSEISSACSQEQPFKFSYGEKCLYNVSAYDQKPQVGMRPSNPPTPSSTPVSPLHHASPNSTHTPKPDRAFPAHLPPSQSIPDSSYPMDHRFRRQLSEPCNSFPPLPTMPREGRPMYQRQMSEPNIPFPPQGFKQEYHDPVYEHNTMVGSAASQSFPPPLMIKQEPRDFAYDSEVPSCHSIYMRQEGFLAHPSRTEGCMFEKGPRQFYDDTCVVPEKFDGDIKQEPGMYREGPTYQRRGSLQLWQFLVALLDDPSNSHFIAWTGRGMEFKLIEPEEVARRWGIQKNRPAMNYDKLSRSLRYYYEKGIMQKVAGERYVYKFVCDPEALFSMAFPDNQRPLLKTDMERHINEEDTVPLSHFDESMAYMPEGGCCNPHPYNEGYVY
Chain of ETV5 (P41161 whole entry): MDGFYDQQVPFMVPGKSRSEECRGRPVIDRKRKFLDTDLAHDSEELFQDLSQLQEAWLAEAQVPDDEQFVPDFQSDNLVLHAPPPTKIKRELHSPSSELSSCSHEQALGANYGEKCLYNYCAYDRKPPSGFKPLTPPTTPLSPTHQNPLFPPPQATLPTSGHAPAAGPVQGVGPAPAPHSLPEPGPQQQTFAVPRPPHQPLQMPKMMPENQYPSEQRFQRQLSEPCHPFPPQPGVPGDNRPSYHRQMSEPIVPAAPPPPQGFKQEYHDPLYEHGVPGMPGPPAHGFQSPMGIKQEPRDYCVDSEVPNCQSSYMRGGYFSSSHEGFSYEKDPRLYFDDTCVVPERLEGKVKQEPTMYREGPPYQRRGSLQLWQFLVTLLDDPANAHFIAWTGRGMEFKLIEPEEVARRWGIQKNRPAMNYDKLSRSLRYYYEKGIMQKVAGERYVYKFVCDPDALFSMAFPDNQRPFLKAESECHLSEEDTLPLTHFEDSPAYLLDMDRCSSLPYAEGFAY
Chain of CRX (O43186 whole entry): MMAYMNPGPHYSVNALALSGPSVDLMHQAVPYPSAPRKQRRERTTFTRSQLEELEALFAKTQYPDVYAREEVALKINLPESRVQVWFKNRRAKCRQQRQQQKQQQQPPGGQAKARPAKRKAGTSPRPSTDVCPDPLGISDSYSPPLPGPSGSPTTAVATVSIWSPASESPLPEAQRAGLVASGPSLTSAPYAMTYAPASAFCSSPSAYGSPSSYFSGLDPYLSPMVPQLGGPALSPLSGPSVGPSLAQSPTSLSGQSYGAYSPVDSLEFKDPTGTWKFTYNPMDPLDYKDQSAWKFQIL
Chain of ELF4 (Q99607 whole entry): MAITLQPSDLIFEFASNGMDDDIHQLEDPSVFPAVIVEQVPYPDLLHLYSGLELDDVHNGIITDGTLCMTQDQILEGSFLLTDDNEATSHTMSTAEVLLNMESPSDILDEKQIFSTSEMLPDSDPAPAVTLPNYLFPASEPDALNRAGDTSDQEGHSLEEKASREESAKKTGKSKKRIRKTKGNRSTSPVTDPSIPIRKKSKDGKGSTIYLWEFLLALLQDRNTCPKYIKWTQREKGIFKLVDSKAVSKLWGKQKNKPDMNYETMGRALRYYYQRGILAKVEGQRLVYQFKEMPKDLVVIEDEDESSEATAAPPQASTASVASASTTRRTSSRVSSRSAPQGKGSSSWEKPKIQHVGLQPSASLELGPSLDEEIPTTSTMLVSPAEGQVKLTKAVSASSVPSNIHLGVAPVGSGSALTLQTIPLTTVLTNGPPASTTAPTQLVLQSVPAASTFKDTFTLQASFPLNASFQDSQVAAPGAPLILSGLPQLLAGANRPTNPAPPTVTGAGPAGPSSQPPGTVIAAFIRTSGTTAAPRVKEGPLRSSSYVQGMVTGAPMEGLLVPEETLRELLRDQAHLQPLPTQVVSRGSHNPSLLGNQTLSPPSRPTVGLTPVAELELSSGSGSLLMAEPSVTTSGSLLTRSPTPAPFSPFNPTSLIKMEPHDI

For the sequence TGCGAA, the binding signal in the assay with FLI1 is 1.21 fold enrichment (6-mer frequency, TF over GST control); with ELK1 it was 1.2 fold enrichment (6-mer frequency, TF over GST control); with GABPA it was 1.07 fold enrichment (6-mer frequency, TF over GST control); with ERG it was 1.16 fold enrichment (6-mer frequency, TF over GST control); with ELF1, 1.23 fold enrichment (6-mer frequency, TF over GST control); with EHF, 1.18 fold enrichment (6-mer frequency, TF over GST control). Moreover, the binding signal was 1.26 fold enrichment (6-mer frequency, TF over GST control) with SPI1; 1.22 fold enrichment (6-mer frequency, TF over GST control) with SPIB; 1.07 fold enrichment (6-mer frequency, TF over GST control) in the assay with ELK3; 1.14 fold enrichment (6-mer frequency, TF over GST control) with FEV; 1.23 fold enrichment (6-mer frequency, TF over GST control) with ETV5; 1.21 fold enrichment (6-mer frequency, TF over GST control) with HSF1. Also, the binding signal is 1.02 fold enrichment (6-mer frequency, TF over GST control) with SPIC; 1.21 fold enrichment (6-mer frequency, TF over GST control) in the assay with ELF4; 1.19 fold enrichment (6-mer frequency, TF over GST control) with ELK4; 1.18 fold enrichment (6-mer frequency, TF over GST control) with ETV2; 1.14 fold enrichment (6-mer frequency, TF over GST control) with ELF3; 1.06 fold enrichment (6-mer frequency, TF over GST control) with CRX. Further, the binding signal with ETV1 is 1.19 fold enrichment (6-mer frequency, TF over GST control).
